Calls of active or inactive are those of the source. Rule for the calls: active = hit-call score of the fitted dose curve at least 0.9, where 1 is the maximum; inactive = score below 0.9.

Read-out in the first experiment: urokinase Plasminogen Activator (uPA), PLAU (gene 5328)
As to the kind of experiment: BSK_BF4T_uPA: BioMAP Diversity Plus: BF4T Assay for urokinase Plasminogen Activator (uPA) Biomarker Activity (AID 2284275). The note with it: primary human bronchial epithelial cells with fibroblasts. In outline:
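Co-culture of human bronchial epithelial cells and dermal fibroblasts; uPA quantified by ELISA 24 hours after dosing, fitted relative to DMSO. Parallel SRB total-protein staining assessed overt cytotoxicity.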
On to `NC(=O)C(F)(F)C(F)(F)F`, for which the result was inactive.
Take `OCC(F)(F)OC(F)(F)C(F)(F)OC(F)(F)CO`: the result was inactive.
`O=C(O)C(F)(F)OC(F)(F)C(F)(F)OC(F)(F)C(=O)O`: the outcome was inactive.
On the same count and under the same terms, in the case of `FC(F)(F)C(F)(C(F)(F)F)C(F)(F)C(F)(F)CC1CO1` (stereo not drawn) it was “inactive”; in that of `O=C(O)C(F)(F)OC(F)(F)C(F)(F)OC(F)(F)F`, “inactive”.
In the case of `C=CC(=O)OCC(F)(F)C(F)F`, the outcome was inactive.
The same measure, in the same setting: the entry for `O=S(=O)(F)C(F)(F)C(F)(F)C(F)(F)C(F)(F)C(F)(F)C(F)(F)C(F)(F)C(F)(F)F` is “inactive”; for `O=C(O)C(F)(OC(F)(F)C(F)(F)C(F)(F)F)C(F)(F)F` (stereo not drawn) it is “inactive”.
Same read-out and setting: the entry for `O=C(O)C(F)(F)C(F)(F)C(=O)O` is “inactive”; for `O=C(O)C=CC(F)(C(F)(F)F)C(F)(F)F` it is “inactive”.
Regarding `COC(=O)C(F)(F)C(F)(F)OC(F)(C(F)(F)F)C(F)(F)OC(F)=C(F)F` (stereo not drawn), the result was inactive.
The same measure, in the same setting: in the case of `OCC(F)(F)OC(F)(F)C(F)(F)OC(F)(F)C(F)(F)OC(F)(F)F` it was “inactive”; in that of `OCC(F)(F)OC(F)(F)C(F)(F)OC(F)(F)C(F)(F)OC(F)(F)CO`, “inactive”.
Still for that read-out and setting: the entry for `CC(O)C(F)(F)C(F)(F)F` (stereo not drawn) is “inactive”.

Read-out in a further experiment: Matrix Metallopeptidase 9 (MMP9), MMP9 (gene 4318)
As to the kind of experiment: BSK_BF4T_MMP9: BioMAP Diversity Plus: BF4T Assay for Matrix Metallopeptidase 9 (MMP9) Biomarker Activity (AID 2284276). The note with it: primary human bronchial epithelial cells with fibroblasts. In outline: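 Co-culture of human bronchial epithelial cells and dermal fibroblasts dosed for 24 h; MMP-9 quantified by ELISA and fitted upward versus DMSO. Cytotoxicity monitored in parallel cultures by SRB total-protein staining at the biomarker time point.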
On to `NC(=O)C(F)(F)C(F)(F)F`, for which the outcome was inactive.
On the same count and under the same terms, in the case of `OCC(F)(F)OC(F)(F)C(F)(F)OC(F)(F)CO` it was “inactive”; in that of `O=C(O)C(F)(F)OC(F)(F)C(F)(F)OC(F)(F)C(=O)O`, “inactive”; in that of `FC(F)(F)C(F)(C(F)(F)F)C(F)(F)C(F)(F)CC1CO1` (stereo not drawn), “inactive”.
Still for that read-out and setting: in the case of `O=C(O)C(F)(F)OC(F)(F)C(F)(F)OC(F)(F)F` it was “inactive”; in that of `C=CC(=O)OCC(F)(F)C(F)F`, “inactive”.
Same read-out and setting: in the case of `O=S(=O)(F)C(F)(F)C(F)(F)C(F)(F)C(F)(F)C(F)(F)C(F)(F)C(F)(F)C(F)(F)F` it was “inactive”; in that of `O=C(O)C(F)(OC(F)(F)C(F)(F)C(F)(F)F)C(F)(F)F` (stereo not drawn), “inactive”; in that of `O=C(O)C(F)(F)C(F)(F)C(=O)O`, “inactive”.
Regarding `O=C(O)C=CC(F)(C(F)(F)F)C(F)(F)F`, the result was inactive.
With `COC(=O)C(F)(F)C(F)(F)OC(F)(C(F)(F)F)C(F)(F)OC(F)=C(F)F` (stereo not drawn), the result was inactive.
Regarding `OCC(F)(F)OC(F)(F)C(F)(F)OC(F)(F)C(F)(F)OC(F)(F)F`, the result was inactive.
On the same count and under the same terms, in the case of `OCC(F)(F)OC(F)(F)C(F)(F)OC(F)(F)C(F)(F)OC(F)(F)CO` it was “inactive”; in that of `CC(O)C(F)(F)C(F)(F)F` (stereo not drawn), “inactive”.

The record behind these values is PubChem BioAssay (EPA / NIEHS).
